# Data from PubChem BioAssay (Tox21).
# Records with an inconclusive call do not appear. Where a call stands in place of a potency, no number is given. A structure can be active in one record and inactive in another. The source made the active and inactive calls. Calls come from the whole dose curve; as a rule, active = well fitted activation curve with a large enough effect in the repeat runs; inconclusive = weak or mixed curves, or effect the other way; inactive = no such curve, though single readings can be large or run the other way.
# Experiment: qHTS assay to identify small molecule agonists of the retinoic acid receptor (RAR) signaling pathway (AID 1159553)
# Conditions: C3RL4 RARE luciferase reporter, agonist, 6 h; activation: at 73.3 µM (top of the series) unless noted
# Excerpt: National Center for Advancing Translational Sciences [NCATS] NIH Chemical Genomics Center [NCGC] U.S. Environmental Protection Agency [EPA] National Institutes of Environmental Health Sciences [NIEHS] National Toxicology Program [NTP] Assay overview: All-trans Retinoic acid (atRA) is the potent natural metabolite of retinol and plays an important role in normal embryonic development and maintenance of cellular phenotype in adult animals. atRA is the activating ligand for the retinoic acid receptors (RARs) which form heterodimers with retinoid X receptors (RXRs) on the retinoic acid response element (RARE). Through activation of the RAR/RXRs nuclear receptors, atRA regulates the transcription of a large number of protein-coding genes and regulatory RNAs. Intracellular levels of atRA are controlled by the retinol signaling pathway (RSP) that regulates the biosynthesis and catabolism of atRA to maintain physiological levels. Chemicals that interfere with the RSP can cause abnormal intracellular levels of atRA and therefore are potential developmental toxicants. To assess compounds for the potential adverse effect on embryonic development through interfering with retinol signaling, a cell-based RARE luciferase reporter gene assay was used. C3RL4 cell line (OARSA/CFSAN/FDA, Laurel, MD) was used to screen Tox21 10K compound library for identifying activators of the RSP.
# Assay Protocol Summary: C3RL4 cells were seeded at 1,000/well in 5 uL of assay medium into white solid 1,536-well tissue culture plates (Greiner Bio-One North America Inc. Monroe, NC) using a Multidrop Combi (Thermo Scientific, Waltham, MA) dispenser. After incubation at 37 C and 5% CO2 for an overnight, 23 nL of compounds dissolved in DMSO, positive control or DMSO only were transferred by a Pintool station (Kalypsys, San Diego, CA). After 6 hr incubation at 37 C and 5% CO2, 5 uL of Amplite Luciferase reagent (AAT Bioquest Inc. Sunnyvale, CA) was added to each assay plate using a Flying Reagent Dispenser (FRD) (Aurora Discovery, San Diego, CA). Luminescence was quantified on a ViewLux plate reader (PerkinElmer, Waltham, MA) after 30 min incubation at room temperature.
# Potency is the fitted concentration of half-maximal effect.
Compound,Potency,activation
[O-]/[N+](=N\O)c1ccccc1,48.6 µM (active),
Nc1ccc(N)c(Cl)c1,inactive,
O=C(O)c1ccc(O)cc1,inactive,
CC(C)[N+](C)(CCOC(=O)C1c2ccccc2Oc2ccccc21)C(C)C,inactive,
Oc1c(Cl)ccc(Cl)c1Cl,inactive,
Cc1ccc([N+](=O)[O-])c(C)c1,inactive,
CCCCCCCCCCCCO,inactive,
CC(=O)O[C@]1(C(C)=O)CC[C@H]2[C@@H]3C=C(Cl)C4=CC(=O)CC[C@]4(C)[C@H]3CC[C@@]21C,inactive,
CCCCCCOCCOCCO,inactive,
C=CCNCC=C,inactive,
Cc1ccc(C(C)(C)C)cc1,,0.0823% [at 94.8 µM] (active)
O=C(O)c1cc(=O)[nH]c(=O)[nH]1,inactive,
COc1ccc(-c2coc3cc(O)cc(O)c3c2=O)cc1,0.686 µM (active),
C[C@]12CC[C@@H]3c4ccc(O)cc4CC[C@H]3[C@@H]1CC[C@H]2O,inactive,
CC(=O)Oc1c(C)c(C)c2c(c1C)CC[C@@](C)(CCC[C@H](C)CCC[C@H](C)CCCC(C)C)O2,inactive,
O=Cc1ccccc1C=O,inactive,
CC(=O)[C@@]1(O)CC[C@H]2[C@@H]3C[C@H](C)C4=CC(=O)C=C[C@]4(C)[C@@]3(F)[C@@H](O)C[C@@]21C,inactive,
ClC/C=C/CCl,inactive,
CC(=O)Nc1ccc2c(c1)Cc1cc(NC(C)=O)ccc1-2,30.6 µM (active),
CN(Cc1cnc2nc(N)nc(N)c2n1)c1ccc(C(=O)N[C@@H](CCC(=O)O)C(=O)O)cc1,inactive,

Compound,Potency,activation
CCCCCC1C(=O)CCC1CC(=O)OC (stereo not given),inactive,
CC(C)(C)c1cccc(C(C)(C)C)c1O,inactive,
COCCOCCOCCO,inactive,
Nc1cc([N+](=O)[O-])ccc1C(=O)O,inactive,
Cc1ccc(C)c(O)c1,inactive,
CN1CCOCC1,inactive,
CCOC(=O)C(C)Oc1ccc(Oc2cnc3cc(Cl)ccc3n2)cc1 (stereo not given),inactive,
Nc1cc(Cl)c(N)c(Cl)c1,inactive,
COc1ccc2nc(N)sc2c1,19.3 µM (active),
CCCCCCCC/C=C\CCCCCCCC(=O)O,inactive,
OCCNCCO,inactive,
Cc1ccc(N)c([N+](=O)[O-])c1,inactive,
O=C1OC2(c3ccccc31)c1cc(I)c(O)c(I)c1Oc1c2cc(I)c(O)c1I,inactive,
Cc1ccc2c(c1)C(=O)OC2=O,inactive,
Clc1ccc(Sc2cc(Cl)c(Cl)cc2Cl)cc1,inactive,
O=C(O)CCCC(=O)O,inactive,
C=CCOC(=O)C(=C)C,inactive,
NCCS(=O)(=O)O,28.4 µM (active) and inactive,
CN(C)/N=N/c1nc[nH]c1C(N)=O,inactive,

# Same assay, conditions: C3RL4 RARE luciferase reporter, agonist, 6 h; at 73.3 µM (top of the series)
row,Compound,activation
1,Cc1ccc(C(C)(C)C)cc1,-0.68% (inactive)
